From PubChem BioAssay (NCATS) come the findings set out here.

Results filed as inconclusive are left out. A call without a number means that no potency is given here. Values without a mark were called inactive. Activity calls are given as the source filed them. Calls come from the whole dose curve.

This assay deals with Nucleoprotein (Lymphocytic choriomeningitis virus (strain Armstrong)) (UniProt P09992). The assay can be described thus: qHTS for Inhibitors of the Functional Ribonucleoprotein Complex (vRNP) of Lymphocytic Choriomeningitis Arenaviruses (LCMV): LCMV Primary Screen - GLuc reporter signal (AID 1347086). Note: nearly all actives have a fitted effect of over 70% in size. To be noted: LCMV minigenome vRNP cell assay, Gaussia luciferase reporter; series mostly up to 57.5 µM; activity change, negative = inhibition: at the top concentration.
Chain of Nucleoprotein (Lymphocytic choriomeningitis virus (strain Armstrong)) (P09992 whole entry, looked up): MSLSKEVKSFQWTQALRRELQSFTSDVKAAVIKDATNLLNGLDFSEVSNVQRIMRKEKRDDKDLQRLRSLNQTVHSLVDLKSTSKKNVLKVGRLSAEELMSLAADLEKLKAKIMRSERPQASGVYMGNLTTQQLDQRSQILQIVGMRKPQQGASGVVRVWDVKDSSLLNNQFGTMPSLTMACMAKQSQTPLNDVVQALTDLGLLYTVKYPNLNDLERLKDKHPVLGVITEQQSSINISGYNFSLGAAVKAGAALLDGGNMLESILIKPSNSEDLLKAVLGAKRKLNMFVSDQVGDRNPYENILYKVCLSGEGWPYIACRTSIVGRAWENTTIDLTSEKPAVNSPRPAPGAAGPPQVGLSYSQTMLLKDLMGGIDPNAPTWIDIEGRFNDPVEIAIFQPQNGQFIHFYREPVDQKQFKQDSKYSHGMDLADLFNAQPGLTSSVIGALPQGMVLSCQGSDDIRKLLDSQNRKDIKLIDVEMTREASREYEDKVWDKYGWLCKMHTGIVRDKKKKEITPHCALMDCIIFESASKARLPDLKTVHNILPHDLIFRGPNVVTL
Take `CCCN1CCO[C@@H]2c3cc(O)ccc3OC[C@H]21`: the Potency entry was “inactive”.

As for `CC(=O)[C@H]1CCC2C3CC[C@H]4C[C@H](O)CC[C@]4(C)C3CC[C@@]21C` (stereo not given in full), the Potency entry was “inactive”. With `CCCN1CCC[C@H](c2cccc(O)c2)C1`, the “activity change, negative = inhibition” value was 16.1%. With `O=C1CCCN1CC#CCN1CCCC1`, the “activity change, negative = inhibition” value was 19.4%. Still for that read-out and setting: in the case of `CC(C)NC(C)Cc1ccc(I)cc1` (stereo not given) it was 16.6%. `NCCc1c[nH]c2ccccc12`: the Potency result was “inactive”.

With `NC(CCP(=O)(O)O)C(=O)O` (stereo not given), the “activity change, negative = inhibition” value was 7.72%. In the case of `C[C@@H]1O[C@H](C[N+](C)(C)C)C[C@H]1O`, the Potency entry is “inactive”. On to `NC(=NCCC[C@H](N)C(=O)O)N[N+](=O)[O-]`, for which the “activity change, negative = inhibition” value was 9.02%. Turning to `C[N+]1(C)C2CCC1CC(OC(=O)C(CO)c1ccccc1)C2` (stereo not given), the Potency entry was “inactive”.
